This is a sample that favours compounds with a hit; in the whole collection about 6.7% have one here.
Pf Dd2 inh: blocks growth of Plasmodium falciparum Dd2 parasites; P. falciparum Dd2 growth, SYBR Green, 72 h; active compounds read low; activity change, % at 10 µM; 94,000 tested, 2.3% active; in the data active = activity change below about -80%; inconclusive = no clear call, values can overlap the other calls
T cruzi growth-1: T. cruzi proliferation inhibition; inhibition, % at 8.34 µM; AID 624255; T. cruzi beta-gal in NIH3T3, GalScreen luminescence, 90 h; 77,000 tested, 5.9% active;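 active = mean inhibition above about 93%, with at least 55% of replicates each passing it, limit read from the data, passing the limit was not always enough; inconclusive = only one of those two conditions holds; inactive = neither condition holds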
C diff growth: blocks growth of Clostridium difficile; Clostridium difficile clinical isolate growth, OD600, 24 h; active compounds read low; growth activity, negative = inhibition, % at 16 µg/mL (by protocol); 86,000 tested, 0.25% active; AID 1259249;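 active = mean growth activity at or below -80% and every replicate also at or below -80%; inconclusive = mean at or below -80% but some replicate above -80%; inactive = mean growth activity above -80%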;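 note: 0% = DMSO wells and -100% = levofloxacin 16 µg/mL wells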
T cruzi growth-2: blocks T. cruzi growth in NIH3T3 host cells | shares compounds with T cruzi growth-1 | T. cruzi beta-gal in NIH3T3, GalScreen luminescence, 90 h | inhibition, % at 8.35 µM | 5,600 tested, 72% active;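 active = mean replicate inhibition above about 95% and at least 55% of replicates individually reaching it, limit read from the data; inconclusive = only one of the two criteria is met; inactive = neither criterion is met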
T cruzi growth-3: Trypanosoma cruzi proliferation inhibition | shares compounds with T cruzi growth-1 | T. cruzi beta-gal in NIH3T3, GalScreen luminescence, 90 h | inhibition, % at 2.09 µM | 5,600 tested, 21% active | AID 651740;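 active = mean inhibition above about 95%, with at least 55% of replicates also reaching it, limit read from the data; inconclusive = meets just one of the two conditions; inactive = meets neither condition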;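 note: plate controls were neutral control median for no effect and positive control median for full effect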
NIH3T3 tox: NIH/3T3 (mouse) viability loss; shares compounds with T cruzi growth-1; NIH/3T3 viability, CellTiter-Glo ATP luminescence, 90 h; cytotoxicity (signal decrease), % at 8.35 µM; 5,600 tested, 14% active; AID 651742;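 active = mean signal decrease across replicates above about 35% based on untreated-well scatter, with enough replicates individually passing, limit read from the data; inconclusive = no rule stated though some were filed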;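 note: 0% = median of neutral control wells and 100% = median of positive control wells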
3T3 cytotox 2: kills mouse NIH/3T3 fibroblasts | shares compounds with T cruzi growth-1 | NIH/3T3 viability, CellTiter-Glo ATP luminescence, 90 h | inhibition, % at 24.9 µM | 5,600 tested, 56% active;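 active = mean loss of cell viability signal at or above a set limit, and enough replicates individually reaching it; inconclusive = meets only the mean limit or only the replicate share; inactive = meets neither condition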;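 note: 0% = median of neutral control wells and 100% = median of positive control wells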
* hit, by the source's call; ? = inconclusive; . = no result shown.

SMILES | Pf Dd2 inh | T cruzi growth-1 | C diff growth | T cruzi growth-2 | T cruzi growth-3 | NIH3T3 tox | 3T3 cytotox 2
O=C(Nc1cccc(F)c1)N[C@@H]1CC[C@@H](CCNS(=O)(=O)c2cccc(Cl)c2)O[C@@H]1CO | -76.6 | 120.7* | . | 55.9 | -9.3 | -26.6 | -4.7
C[C@H](CO)N1C[C@H](C)[C@H](CN(C)Cc2ccc(-c3ccccc3)cc2)Oc2ccc(NS(=O)(=O)c3ccc(F)cc3)cc2C1=O | 0.3 | 74.7 | 18.9 | . | . | . | .
COc1cccc(-c2ccc3c(c2)[C@@H]2[C@@H](CCN2C(=O)C2CCCC2)[C@@H](CO)N3)c1 | -77.4 | . | -7.3 | . | . | . | .
COc1ccccc1CNC(=O)C[C@H]1CC[C@@H]2[C@H](COC[C@@H](O)CN2C(=O)Nc2ccc(F)cc2)O1 | 1.0 | -3.6 | 6.3 | . | . | . | .
C/C=C/c1cnc2c(c1)C(=O)N([C@@H](C)CO)C[C@H](C)[C@@H](CN(C)Cc1ccc(F)cc1)O2 | -20.7 | 37.4 | 3.2 | . | . | . | .
COc1ccc(NC(=O)N2CCCCN3[C@H](CO)[C@H](c4ccc(-c5ccccc5F)cc4)[C@H]3C2)cc1 | -21.9 | 81.3 | 82.4 | . | . | . | .
CCCNC(=O)N1CC2(CCN(Cc3ccc(F)cc3)CC2)c2c([nH]c3cc(OC)ccc23)[C@H]1CO | 18.6 | . | . | . | . | . | .
COc1ccccc1-c1cnc2c(c1)C(=O)N([C@H](C)CO)C[C@H](C)[C@H](CN(C)Cc1ccncc1)O2 | 7.1 | 24.0 | -0.9 | . | . | . | .
COc1ccc(CN2CC3(CCN(S(=O)(=O)c4ccc(C)cc4)CC3)c3c([nH]c4cc(OC)ccc34)[C@@H]2CO)cc1 | 17.0 | . | . | . | . | . | .
C[C@H](CO)N1C[C@H](C)[C@@H](CN(C)Cc2ccc(-c3ccccc3)cc2)Oc2ccc(NC(=O)CCN3CCOCC3)cc2CC1=O | -56.6 | 99.3* | -3.0 | 113.5* | 54.2 | 13.3 | 104.6*
C[C@@H]1CCCCO[C@@H](CN(C)CC2CCCCC2)[C@@H](C)CN([C@@H](C)CO)C(=O)c2cc(NC(=O)Nc3ccccc3)ccc2O1 | -68.8 | 124.8* | 7.8 | 104.5* | 92.0 | 22.8 | 103.3*
O=C(N[C@@H]1CC[C@H](CCNC(=O)C2CC2)O[C@H]1CO)c1ccncc1 | . | . | 0.2 | . | . | . | .
C[C@@H]1CN([C@H](C)CO)S(=O)(=O)c2ccc(C#CCC3CCCC3)cc2O[C@@H]1CN(C)C | -46.2 | -16.5 | 25.3 | . | . | . | .
CO[C@H]1CN(C)C(=O)c2ccc(NC(C)=O)cc2OC[C@@H](C)N(Cc2ccccc2C(=O)O)C[C@@H]1C | 32.4 | -33.4 | . | . | . | . | .
CC(C)CC#Cc1ccc2c(c1)O[C@@H](CN(C)C(=O)Nc1ccccc1)[C@H](C)CN([C@H](C)CO)S2(=O)=O | -42.7 | 120.8* | 2.2 | 108.1* | 93.1 | 22.5 | 87.9*
CC(C)NC(=O)Nc1ccc2c(c1)C(=O)N([C@@H](C)CO)C[C@@H](C)[C@@H](CN(C)Cc1ccccc1)OCCCC[C@H](C)O2 | -40.6 | 102.9* | -7.8 | 39.4 | 10.3 | 14.2 | 8.6
C[C@@H]1CCCCO[C@H](CN(C)CC2CCCCC2)[C@H](C)CN([C@@H](C)CO)C(=O)c2cc(NC(=O)Nc3ccccc3)ccc2O1 | -67.1 | 91.8 | 0.1 | . | . | . | .
C[C@H]1CN([C@@H](C)CO)C(=O)Cc2cc(NS(=O)(=O)c3ccc(F)cc3)ccc2O[C@H]1CN(C)CC1CC1 | 1.7 | . | -1.4 | . | . | . | .
N#C[C@@H]1[C@H](c2ccc(C3=CCCCC3)cc2)[C@H](CO)N1C(=O)c1ccccn1 | -15.0 | 101.0* | 7.1 | 100.4* | 104.6* | 16.2 | 15.5
O=C(Nc1ccc(F)cc1)N1CCCCN2[C@@H](CO)[C@H](c3ccc(-c4ccccc4F)cc3)[C@@H]2C1 | -30.7 | 105.7* | 36.4 | 86.6 | 90.3 | 55.2* | 104.1*
O=C(Nc1ccc2c(c1)OCO2)N[C@@H]1CC[C@@H](CCNC(=O)C2CCOCC2)O[C@H]1CO | . | . | -1.3 | . | . | . | .
O=C(c1ccccc1)N1CC[C@@H]2[C@@H](CO)Nc3ccc(-c4ccc(F)cc4)cc3[C@@H]21 | ? | 69.2 | -2.2 | . | . | . | .
C[C@@H]1CN([C@H](C)CO)C(=O)c2cc(NC(=O)NC3CCCCC3)ccc2O[C@@H](C)CCCCO[C@H]1CN(C)C(=O)Nc1ccc2c(c1)OCO2 | -70.4 | 22.5 | -7.5 | . | . | . | .
COc1ccc(NC(=O)N2CCCCN3[C@H](CO)[C@@H](c4ccc(C#Cc5ccccc5)cc4)[C@@H]3C2)cc1 | 6.9 | 112.3* | 47.8 | 91.2 | 94.6 | 36.9* | 104.2*
C[C@@H](NC(=O)C[C@@H]1C[C@@H]2c3cc(NC(=O)CN(C)C)ccc3O[C@@H]2[C@H](CO)O1)c1ccccc1 | -29.6 | -8.3 | 2.6 | . | . | . | .
SMILES | Pf Dd2 inh | T cruzi growth-1 | C diff growth | T cruzi growth-2 | T cruzi growth-3 | NIH3T3 tox | 3T3 cytotox 2
CCC(=O)Nc1ccc2c(c1)OC[C@@H](C)N(C(=O)c1cccnc1)C[C@H](C)[C@H](OC)CN(C)C2=O | 36.8 | -18.3 | . | . | . | . | .
Cc1cccc(S(=O)(=O)N(C)C[C@@H]2OCc3ccccc3-c3c(n(C)c4ccccc34)C(=O)N([C@@H](C)CO)C[C@@H]2C)c1 | -85.9* | 100.3* | . | 102.8* | 87.2 | -8.7 | 80.4*
COc1ccc2c3c([nH]c2c1)[C@H](CO)N(C(=O)CC1CC1)CC31CN(C(=O)CC2CC2)C1 | -56.1 | . | -7.5 | . | . | . | .
C[C@@H]1CCCCO[C@H](CN(C)C(=O)NC2CCCCC2)[C@H](C)CN([C@H](C)CO)C(=O)c2cc(NC(=O)NC3CCCCC3)ccc2O1 | -70.3 | 78.8 | -3.2 | . | . | . | .
C[C@@H]1CN([C@@H](C)CO)C(=O)c2cc(NC(=O)Nc3ccc4c(c3)OCO4)ccc2O[C@@H](C)CCCCO[C@@H]1CN(C)S(=O)(=O)c1cn(C)cn1 | 20.8 | 28.5 | -1.8 | . | . | . | .
C[C@H](CO)N1C[C@H](C)[C@@H](CN(C)Cc2cccc(O)c2)OCc2ccccc2-c2c(n(C)c3ccccc23)C1=O | -72.0 | . | -1.0 | . | . | . | .
COc1ccc(NC(=O)Nc2ccc3c(c2)C(=O)N([C@@H](C)CO)C[C@H](C)[C@H](CN(C)Cc2ccncc2)OCCCC[C@@H](C)O3)cc1 | -47.3 | 66.0 | -2.3 | . | . | . | .
COc1cccc(-c2ccc3c(c2)O[C@H](CN(C)C(=O)c2ccccc2F)[C@H](C)CN([C@H](C)CO)S3(=O)=O)c1 | -49.9 | 108.5* | -3.6 | 105.3* | 77.4 | 45.1* | 74.2*
N#C[C@@H]1[C@@H](c2ccc(-c3ccncc3)cc2)[C@@H](CO)N1C(=O)Cc1ccccc1 | -53.4 | ? | -3.0 | -2.8 | -125.1 | 26.6 | 28.4*
CN1CCN(C(=O)C[C@@H]2CC[C@@H]3[C@H](COC[C@@H](O)CN3C(=O)Nc3cc(Cl)cc(Cl)c3)O2)CC1 | 10.7 | -41.1 | . | . | . | . | .
C[C@H](CO)N1C[C@H](C)[C@H](CN(C)C(=O)Nc2cccc3ccccc23)OCCCC[C@H](C)Oc2ccc(NC(=O)Nc3ccccc3)cc2C1=O | -25.6 | -18.4 | 0.6 | . | . | . | .
Cc1ccc(S(=O)(=O)Nc2ccc3c(c2)C(=O)N([C@H](C)CO)C[C@@H](C)[C@@H](CN(C)C(=O)C2CCCCC2)OCCCC[C@H](C)O3)cc1 | -68.8 | 44.1 | -8.1 | . | . | . | .
